Structures are written as SMILES. Counter-ions that a name gives are not always drawn.

This assay concerns OCI-AML2. The experiment in a line: cell viability relative to vehicle control; higher = less cytotoxic. Conditions: 10 µM; SRSF2 genotype: wt/wt. In short, it runs like this: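 After removal of identity-inconsistent compounds, the Selleck bioactive, kinase and epigenetic probe libraries were screened on CRISPR-edited mutant clones and isogenic wild-type clones of four leukaemia lines. Plates were 384-well, each well holding 2000 cells in 50 µL medium and receiving a single 10 µM acoustically dispensed dose. CellTiter-Glo luminescence was read 48 h later, after the supernatant was taken off. Genedata Screener was used to express viability as percent of the on-plate vehicle control.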
For `COC(=O)C1=C(C)NC(C)=C(C(=O)OCCN2CCN(C(c3ccccc3)c3ccccc3)CC2)C1c1cccc([N+](=O)[O-])c1` (configuration not stated) [Manidipine dihydrochloride (CV-4093)], the cell viability (in general, a read-out of living cells in per cent, often relative to untreated cells) amounted to 46.8%.
As to `O=S(=O)(O)c1cc(O)ccc1O` [Calcium Dobesilate], the cell viability is 103%.
For `CC(=O)OCC(=O)[C@@]1(O)[C@H](C)C[C@H]2[C@@H]3CCC4=CC(=O)C=C[C@]4(C)[C@@]3(F)[C@@H](O)C[C@@]21C` [Dexamethasone acetate], the cell viability was 109%.
As for `O=C([O-])c1ccccc1O.[Na+]` [Sodium salicylate], the cell viability worked out at 98%.
In the case of `C=C1C(=O)O[C@@H]2C[C@@]3(C)CCCC(=C)[C@@H]3C[C@H]12` [Isoalantolactone], the cell viability worked out at 6.98%.
On to `c1ccc(Cn2c(-c3ccc(OCC(C4CCNCC4)n4c(-c5ccccc5)nc5ccccc54)cc3)nc3ccccc32)cc1` (configuration not stated) [Deltarasin], for which the cell viability was determined as 0.3%.
With `O=C(Nc1ccccc1-c1cn2c(CN3CCNCC3)csc2n1)c1cnc2ccccc2n1`, the cell viability was found to be 0.2%.

Source of the values: the supplement of paper PMC10981050.
